Reference: article PMC12529666, “Dysregulation of AGO2-miRNA dynamics underlies the AGO2-associated Lessel–Kreienkamp syndrome”
Numbering of substitutions follows the chain as printed.

B1: ACACTCCA (ssRNA)
RNA 1: GAGUUCUACAGUCCGACGAUCCCAACACACUCCACACCUGGAAUUCUCGGGUGCCAA
RNA 2: UGGAGUGUGACAAUGGUGUUUG
DNA 1: GATCGTCGGACTGTAGAACTC
DNA 2: TTGGCACCCGAGAATTCCA
modifications: constant regions annealed to DNA blockers; guide miR-122 5' phosphate
B2: ACACCTCA (ssRNA)
RNA 1: B1 RNA 1 with U31C, C32U
RNA 2: UGGAGUGUGACAAUGGUGUUUG
DNA 1: GATCGTCGGACTGTAGAACTC
DNA 2: TTGGCACCCGAGAATTCCA
modifications: constant regions annealed to DNA blockers; guide miR-122 5' phosphate
B3: ATGTCTCA (ssRNA)
RNA 1: B1 RNA 1 with C28U, A29G, C30U, U31C, C32U
RNA 2: UGGAGUGUGACAAUGGUGUUUG
DNA 1: GATCGTCGGACTGTAGAACTC
DNA 2: TTGGCACCCGAGAATTCCA
modifications: constant regions annealed to DNA blockers; guide miR-122 5' phosphate
B4: ACACCCCA (ssRNA)
RNA 1: B1 RNA 1 with U31C
RNA 2: UGGAGUGUGACAAUGGUGUUUG
DNA 1: GATCGTCGGACTGTAGAACTC
DNA 2: TTGGCACCCGAGAATTCCA
modifications: constant regions annealed to DNA blockers; guide miR-122 5' phosphate
B5: GCATCTCA (ssRNA)
RNA 1: B1 RNA 1 with A27G, C30U, U31C, C32U
RNA 2: UGGAGUGUGACAAUGGUGUUUG
DNA 1: GATCGTCGGACTGTAGAACTC
DNA 2: TTGGCACCCGAGAATTCCA
modifications: constant regions annealed to DNA blockers; guide miR-122 5' phosphate
B6: GTACTCCG (ssRNA)
RNA 1: B1 RNA 1 with A27G, C28U, A34G
RNA 2: UGGAGUGUGACAAUGGUGUUUG
DNA 1: GATCGTCGGACTGTAGAACTC
DNA 2: TTGGCACCCGAGAATTCCA
modifications: constant regions annealed to DNA blockers; guide miR-122 5' phosphate
B7: ACATCCTA (ssRNA)
RNA 1: B1 RNA 1 with C30U, U31C, C33U
RNA 2: UGGAGUGUGACAAUGGUGUUUG
DNA 1: GATCGTCGGACTGTAGAACTC
DNA 2: TTGGCACCCGAGAATTCCA
modifications: constant regions annealed to DNA blockers; guide miR-122 5' phosphate
B8: ACACTTTA (ssRNA)
RNA 1: B1 RNA 1 with C32U, C33U
RNA 2: UGGAGUGUGACAAUGGUGUUUG
DNA 1: GATCGTCGGACTGTAGAACTC
DNA 2: TTGGCACCCGAGAATTCCA
modifications: constant regions annealed to DNA blockers; guide miR-122 5' phosphate
B9: ACACTCCG (ssRNA)
RNA 1: B1 RNA 1 with A34G
RNA 2: UGGAGUGUGACAAUGGUGUUUG
DNA 1: GATCGTCGGACTGTAGAACTC
DNA 2: TTGGCACCCGAGAATTCCA
modifications: constant regions annealed to DNA blockers; guide miR-122 5' phosphate
B10: ACATTCCA (ssRNA)
RNA 1: B1 RNA 1 with C30U
RNA 2: UGGAGUGUGACAAUGGUGUUUG
DNA 1: GATCGTCGGACTGTAGAACTC
DNA 2: TTGGCACCCGAGAATTCCA
modifications: constant regions annealed to DNA blockers; guide miR-122 5' phosphate
B11: ACATCTCA (ssRNA)
RNA 1: B1 RNA 1 with C30U, U31C, C32U
RNA 2: UGGAGUGUGACAAUGGUGUUUG
DNA 1: GATCGTCGGACTGTAGAACTC
DNA 2: TTGGCACCCGAGAATTCCA
modifications: constant regions annealed to DNA blockers; guide miR-122 5' phosphate
B12: GTACTCCA (ssRNA)
RNA 1: B1 RNA 1 with A27G, C28U
RNA 2: UGGAGUGUGACAAUGGUGUUUG
DNA 1: GATCGTCGGACTGTAGAACTC
DNA 2: TTGGCACCCGAGAATTCCA
modifications: constant regions annealed to DNA blockers; guide miR-122 5' phosphate
B13: GTACTTCA (ssRNA)
RNA 1: B1 RNA 1 with A27G, C28U, C32U
RNA 2: UGGAGUGUGACAAUGGUGUUUG
DNA 1: GATCGTCGGACTGTAGAACTC
DNA 2: TTGGCACCCGAGAATTCCA
modifications: constant regions annealed to DNA blockers; guide miR-122 5' phosphate
B14: ATGCTCCA (ssRNA)
RNA 1: B1 RNA 1 with C28U, A29G
RNA 2: UGGAGUGUGACAAUGGUGUUUG
DNA 1: GATCGTCGGACTGTAGAACTC
DNA 2: TTGGCACCCGAGAATTCCA
modifications: constant regions annealed to DNA blockers; guide miR-122 5' phosphate
B15: GCGTCCTA (ssRNA)
RNA 1: B1 RNA 1 with A27G, A29G, C30U, U31C, C33U
RNA 2: UGGAGUGUGACAAUGGUGUUUG
DNA 1: GATCGTCGGACTGTAGAACTC
DNA 2: TTGGCACCCGAGAATTCCA
modifications: constant regions annealed to DNA blockers; guide miR-122 5' phosphate
B16: GCACTCCA (ssRNA)
RNA 1: B1 RNA 1 with A27G
RNA 2: UGGAGUGUGACAAUGGUGUUUG
DNA 1: GATCGTCGGACTGTAGAACTC
DNA 2: TTGGCACCCGAGAATTCCA
modifications: constant regions annealed to DNA blockers; guide miR-122 5' phosphate
B17: ACGCTTCA (ssRNA)
RNA 1: B1 RNA 1 with A29G, C32U
RNA 2: UGGAGUGUGACAAUGGUGUUUG
DNA 1: GATCGTCGGACTGTAGAACTC
DNA 2: TTGGCACCCGAGAATTCCA
modifications: constant regions annealed to DNA blockers; guide miR-122 5' phosphate
B18: ACACTCTA (ssRNA)
RNA 1: B1 RNA 1 with C33U
RNA 2: UGGAGUGUGACAAUGGUGUUUG
DNA 1: GATCGTCGGACTGTAGAACTC
DNA 2: TTGGCACCCGAGAATTCCA
modifications: constant regions annealed to DNA blockers; guide miR-122 5' phosphate
B19: ATACTCCG (ssRNA)
RNA 1: B1 RNA 1 with C28U, A34G
RNA 2: UGGAGUGUGACAAUGGUGUUUG
DNA 1: GATCGTCGGACTGTAGAACTC
DNA 2: TTGGCACCCGAGAATTCCA
modifications: constant regions annealed to DNA blockers; guide miR-122 5' phosphate

What follows are binders tested against AGO2 WT (phosphosite mutant background) (Homo sapiens, UniProt Q9UKV8 1-859, S387D;S824A;S828D;S831D;S834A) (assay: RNA Bind-n-Seq (nitrocellulose filter binding and sequencing); miR-122 guide loaded in AGO2; 60 min incubation; 30 mM Tris pH 8.0, 100 mM potassium acetate, 2 mM magnesium acetate, 0.5 mM TCEP, 0.005% NP-40, 0.01 mg/ml yeast tRNA; 3 nM AGO2-miR-122, 100 nM RNA library; 60; high values mean tight binding). Settings: protein: recombinant; tags: His6 (N-terminal, pFastBac HTA).
Summary of the method: (§1)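 Fold enrichment is each target's read fraction divided by its read fraction in the input library. Sf9 insect cells expressed His-tagged AGO2 from baculovirus; the protein was loaded with a synthetic guide RNA and purified by Ni-NTA and a biotinylated capture oligo. The bound RNA was extracted, reverse-transcribed, barcode-amplified and sequenced on Illumina.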

Chain of AGO2 WT (phosphosite mutant background) (Q9UKV8 whole entry S387D/S824A/S828D/S831D/S834A): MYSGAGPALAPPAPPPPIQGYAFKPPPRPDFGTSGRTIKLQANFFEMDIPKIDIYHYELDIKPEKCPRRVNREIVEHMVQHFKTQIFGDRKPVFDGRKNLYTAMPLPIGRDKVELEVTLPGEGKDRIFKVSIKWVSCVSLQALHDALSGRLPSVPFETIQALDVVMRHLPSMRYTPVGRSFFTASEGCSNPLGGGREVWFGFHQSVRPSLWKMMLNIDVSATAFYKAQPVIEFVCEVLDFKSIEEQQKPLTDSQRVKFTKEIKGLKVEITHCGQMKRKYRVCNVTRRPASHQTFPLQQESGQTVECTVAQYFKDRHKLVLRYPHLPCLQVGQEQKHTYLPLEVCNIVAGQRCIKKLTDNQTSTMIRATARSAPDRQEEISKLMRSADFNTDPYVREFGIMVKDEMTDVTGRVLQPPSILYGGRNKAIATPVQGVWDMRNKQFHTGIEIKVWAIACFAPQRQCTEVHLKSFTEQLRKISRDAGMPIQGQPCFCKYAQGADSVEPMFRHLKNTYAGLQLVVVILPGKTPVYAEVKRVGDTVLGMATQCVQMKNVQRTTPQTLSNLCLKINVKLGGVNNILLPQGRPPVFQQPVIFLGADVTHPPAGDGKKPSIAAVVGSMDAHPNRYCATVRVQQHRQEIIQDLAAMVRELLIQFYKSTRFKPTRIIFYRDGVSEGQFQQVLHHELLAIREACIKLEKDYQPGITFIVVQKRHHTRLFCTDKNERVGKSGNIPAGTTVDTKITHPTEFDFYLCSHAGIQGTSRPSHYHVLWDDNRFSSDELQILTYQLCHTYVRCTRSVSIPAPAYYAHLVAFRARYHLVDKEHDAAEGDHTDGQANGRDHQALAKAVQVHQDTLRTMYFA

Row | Binder | binding signal
1 | B1 | 229 fold enrichment over input
2 | B2 | 0.251 fold enrichment over input
3 | B3 | 0.232 fold enrichment over input
4 | B4 | 0.238 fold enrichment over input
5 | B5 | 0.126 fold enrichment over input
6 | B6 | 0.327 fold enrichment over input
7 | B7 | 0.139 fold enrichment over input
8 | B8 | 0.133 fold enrichment over input
9 | B9 | 154 fold enrichment over input
10 | B10 | 0.267 fold enrichment over input
11 | B11 | 0.206 fold enrichment over input
12 | B12 | 0.714 fold enrichment over input
13 | B13 | 0.125 fold enrichment over input
14 | B14 | 0.416 fold enrichment over input
15 | B15 | 0.123 fold enrichment over input
16 | B16 | 117 fold enrichment over input
17 | B17 | 0.133 fold enrichment over input
18 | B18 | 0.587 fold enrichment over input
19 | B19 | 0.401 fold enrichment over input

What follows are binders tested against AGO2 L192P (Homo sapiens, UniProt Q9UKV8 1-859, L192P;S387D;S824A;S828D;S831D;S834A) in the same assay as above. Settings: protein: recombinant; tags: His6 (N-terminal, pFastBac HTA).
Summary of the method: as §1

Chain of AGO2 L192P (Q9UKV8 whole entry L192P/S387D/S824A/S828D/S831D/S834A): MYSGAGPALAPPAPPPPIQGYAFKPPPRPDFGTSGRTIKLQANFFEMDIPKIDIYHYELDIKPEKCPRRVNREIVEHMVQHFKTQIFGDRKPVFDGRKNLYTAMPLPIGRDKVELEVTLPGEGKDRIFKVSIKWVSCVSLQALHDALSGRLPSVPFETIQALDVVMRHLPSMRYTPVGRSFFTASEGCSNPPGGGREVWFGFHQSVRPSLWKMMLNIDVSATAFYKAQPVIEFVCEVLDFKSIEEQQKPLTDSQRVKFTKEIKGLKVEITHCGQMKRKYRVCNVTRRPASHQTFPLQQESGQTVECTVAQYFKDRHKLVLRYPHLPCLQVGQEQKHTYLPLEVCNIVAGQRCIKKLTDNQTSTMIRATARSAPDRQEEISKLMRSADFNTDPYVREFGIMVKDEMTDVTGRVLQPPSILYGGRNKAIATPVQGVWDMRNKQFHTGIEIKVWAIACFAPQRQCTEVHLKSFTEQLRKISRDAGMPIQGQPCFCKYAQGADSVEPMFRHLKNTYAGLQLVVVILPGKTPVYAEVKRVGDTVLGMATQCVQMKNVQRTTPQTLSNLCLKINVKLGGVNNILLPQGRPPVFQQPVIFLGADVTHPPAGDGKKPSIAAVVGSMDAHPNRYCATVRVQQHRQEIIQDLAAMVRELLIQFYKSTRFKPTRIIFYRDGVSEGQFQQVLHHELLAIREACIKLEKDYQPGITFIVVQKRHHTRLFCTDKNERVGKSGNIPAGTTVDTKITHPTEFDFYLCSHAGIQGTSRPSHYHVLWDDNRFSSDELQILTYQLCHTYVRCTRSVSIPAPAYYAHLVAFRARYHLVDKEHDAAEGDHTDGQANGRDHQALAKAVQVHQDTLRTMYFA

Row | Binder | binding signal
20 | B1 | 102 fold enrichment over input
21 | B2 | 1.13 fold enrichment over input
22 | B3 | 0.674 fold enrichment over input
23 | B4 | 0.861 fold enrichment over input
24 | B5 | 0.567 fold enrichment over input
25 | B6 | 0.802 fold enrichment over input
26 | B7 | 0.451 fold enrichment over input
27 | B8 | 0.539 fold enrichment over input
28 | B9 | 99.5 fold enrichment over input
29 | B10 | 1.03 fold enrichment over input
30 | B11 | 0.924 fold enrichment over input
31 | B12 | 1.62 fold enrichment over input
32 | B13 | 0.53 fold enrichment over input
33 | B14 | 3.01 fold enrichment over input
34 | B15 | 0.489 fold enrichment over input
35 | B16 | 45.2 fold enrichment over input
36 | B17 | 0.605 fold enrichment over input
37 | B18 | 0.74 fold enrichment over input
38 | B19 | 1.86 fold enrichment over input

These binders were tested against AGO2 A367P (Homo sapiens, UniProt Q9UKV8 1-859, A367P;S387D;S824A;S828D;S831D;S834A) in the same assay as above. Settings: protein: recombinant; tags: His6 (N-terminal, pFastBac HTA).
Summary of the method: as §1

Chain of AGO2 A367P (Q9UKV8 whole entry A367P/S387D/S824A/S828D/S831D/S834A): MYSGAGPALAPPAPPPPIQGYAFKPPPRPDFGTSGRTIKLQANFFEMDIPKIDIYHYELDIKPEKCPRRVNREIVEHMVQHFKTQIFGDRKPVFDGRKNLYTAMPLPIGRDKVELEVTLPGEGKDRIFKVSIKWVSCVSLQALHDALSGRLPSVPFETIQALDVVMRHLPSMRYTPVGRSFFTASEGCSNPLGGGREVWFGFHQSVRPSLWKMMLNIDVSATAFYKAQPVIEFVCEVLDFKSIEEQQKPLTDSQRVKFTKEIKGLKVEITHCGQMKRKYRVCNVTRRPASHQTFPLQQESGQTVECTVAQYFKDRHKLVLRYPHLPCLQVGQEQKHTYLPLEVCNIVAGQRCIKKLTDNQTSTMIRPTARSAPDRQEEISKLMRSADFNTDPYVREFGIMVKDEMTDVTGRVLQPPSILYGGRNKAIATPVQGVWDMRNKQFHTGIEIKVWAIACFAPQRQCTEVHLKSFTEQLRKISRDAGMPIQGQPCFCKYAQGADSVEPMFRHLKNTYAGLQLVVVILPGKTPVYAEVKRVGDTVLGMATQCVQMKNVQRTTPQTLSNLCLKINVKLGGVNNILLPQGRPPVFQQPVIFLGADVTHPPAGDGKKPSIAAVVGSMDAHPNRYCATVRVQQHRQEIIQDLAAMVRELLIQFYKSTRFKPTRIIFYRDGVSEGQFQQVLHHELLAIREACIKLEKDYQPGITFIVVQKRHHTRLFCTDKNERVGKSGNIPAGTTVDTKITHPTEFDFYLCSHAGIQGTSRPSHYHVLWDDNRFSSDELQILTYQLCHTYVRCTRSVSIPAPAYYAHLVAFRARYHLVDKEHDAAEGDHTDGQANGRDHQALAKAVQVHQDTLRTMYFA

Row | Binder | binding signal
39 | B1 | 155 fold enrichment over input
40 | B2 | 0.835 fold enrichment over input
41 | B3 | 0.501 fold enrichment over input
42 | B4 | 0.466 fold enrichment over input
43 | B5 | 0.316 fold enrichment over input
44 | B6 | 2.33 fold enrichment over input
45 | B7 | 0.212 fold enrichment over input
46 | B8 | 0.229 fold enrichment over input
47 | B9 | 140 fold enrichment over input
48 | B10 | 0.711 fold enrichment over input
49 | B11 | 0.613 fold enrichment over input
50 | B12 | 3.12 fold enrichment over input
51 | B13 | 0.347 fold enrichment over input
52 | B14 | 2.6 fold enrichment over input
53 | B15 | 0.195 fold enrichment over input
54 | B16 | 66.8 fold enrichment over input
55 | B17 | 0.327 fold enrichment over input
56 | B18 | 0.661 fold enrichment over input
57 | B19 | 2.89 fold enrichment over input

What follows are binders tested against AGO2 T357M (Homo sapiens, UniProt Q9UKV8 1-859, T357M;S387D;S824A;S828D;S831D;S834A) in the same assay as above. Settings: protein: recombinant; tags: His6 (N-terminal, pFastBac HTA).
Summary of the method: as §1

Chain of AGO2 T357M (Q9UKV8 whole entry T357M/S387D/S824A/S828D/S831D/S834A): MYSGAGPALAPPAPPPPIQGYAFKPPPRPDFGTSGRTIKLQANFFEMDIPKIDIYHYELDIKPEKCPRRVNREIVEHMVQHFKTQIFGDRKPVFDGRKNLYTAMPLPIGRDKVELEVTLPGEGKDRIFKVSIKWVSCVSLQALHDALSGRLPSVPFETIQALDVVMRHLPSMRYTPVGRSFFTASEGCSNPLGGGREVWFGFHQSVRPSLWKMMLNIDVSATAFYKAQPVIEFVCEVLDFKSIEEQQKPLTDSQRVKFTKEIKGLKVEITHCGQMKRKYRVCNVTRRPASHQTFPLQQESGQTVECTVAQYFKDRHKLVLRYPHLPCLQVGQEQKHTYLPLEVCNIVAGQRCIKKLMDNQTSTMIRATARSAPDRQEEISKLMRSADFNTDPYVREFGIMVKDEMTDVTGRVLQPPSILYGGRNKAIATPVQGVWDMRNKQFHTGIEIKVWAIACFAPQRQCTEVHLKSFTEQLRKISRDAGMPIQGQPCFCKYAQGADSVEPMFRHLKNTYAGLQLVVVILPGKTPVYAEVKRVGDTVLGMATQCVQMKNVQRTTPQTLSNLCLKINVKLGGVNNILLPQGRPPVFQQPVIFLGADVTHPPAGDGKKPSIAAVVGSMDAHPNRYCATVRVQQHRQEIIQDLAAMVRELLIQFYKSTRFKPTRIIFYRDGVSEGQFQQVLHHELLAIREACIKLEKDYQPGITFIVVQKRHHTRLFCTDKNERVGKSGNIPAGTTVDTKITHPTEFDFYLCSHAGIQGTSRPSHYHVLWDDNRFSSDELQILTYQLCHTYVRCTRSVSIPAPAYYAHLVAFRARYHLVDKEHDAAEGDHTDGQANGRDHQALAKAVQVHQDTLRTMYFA

Row | Binder | binding signal
58 | B1 | 154 fold enrichment over input
59 | B2 | 0.737 fold enrichment over input
60 | B3 | 0.678 fold enrichment over input
61 | B4 | 0.678 fold enrichment over input
62 | B5 | 0.605 fold enrichment over input
63 | B6 | 0.519 fold enrichment over input
64 | B7 | 0.632 fold enrichment over input
65 | B8 | 0.707 fold enrichment over input
66 | B9 | 108 fold enrichment over input
67 | B10 | 0.738 fold enrichment over input
68 | B11 | 0.57 fold enrichment over input
69 | B12 | 0.965 fold enrichment over input
70 | B13 | 0.645 fold enrichment over input
71 | B14 | 0.765 fold enrichment over input
72 | B15 | 0.72 fold enrichment over input
73 | B16 | 44 fold enrichment over input
74 | B17 | 0.624 fold enrichment over input
75 | B18 | 0.72 fold enrichment over input
76 | B19 | 0.632 fold enrichment over input

Each binder was assayed against AGO2 F182del (Homo sapiens, UniProt Q9UKV8 1-859, S387D;S824A;S828D;S831D;S834A;del182-182) in the same assay as above. Settings: protein: recombinant; tags: His6 (N-terminal, pFastBac HTA).
Summary of the method: as §1

Chain of AGO2 F182del (Q9UKV8 other isoform, or with tags, fused parts or gaps S387D;S824A;S828D;S831D;S834A;del182-182): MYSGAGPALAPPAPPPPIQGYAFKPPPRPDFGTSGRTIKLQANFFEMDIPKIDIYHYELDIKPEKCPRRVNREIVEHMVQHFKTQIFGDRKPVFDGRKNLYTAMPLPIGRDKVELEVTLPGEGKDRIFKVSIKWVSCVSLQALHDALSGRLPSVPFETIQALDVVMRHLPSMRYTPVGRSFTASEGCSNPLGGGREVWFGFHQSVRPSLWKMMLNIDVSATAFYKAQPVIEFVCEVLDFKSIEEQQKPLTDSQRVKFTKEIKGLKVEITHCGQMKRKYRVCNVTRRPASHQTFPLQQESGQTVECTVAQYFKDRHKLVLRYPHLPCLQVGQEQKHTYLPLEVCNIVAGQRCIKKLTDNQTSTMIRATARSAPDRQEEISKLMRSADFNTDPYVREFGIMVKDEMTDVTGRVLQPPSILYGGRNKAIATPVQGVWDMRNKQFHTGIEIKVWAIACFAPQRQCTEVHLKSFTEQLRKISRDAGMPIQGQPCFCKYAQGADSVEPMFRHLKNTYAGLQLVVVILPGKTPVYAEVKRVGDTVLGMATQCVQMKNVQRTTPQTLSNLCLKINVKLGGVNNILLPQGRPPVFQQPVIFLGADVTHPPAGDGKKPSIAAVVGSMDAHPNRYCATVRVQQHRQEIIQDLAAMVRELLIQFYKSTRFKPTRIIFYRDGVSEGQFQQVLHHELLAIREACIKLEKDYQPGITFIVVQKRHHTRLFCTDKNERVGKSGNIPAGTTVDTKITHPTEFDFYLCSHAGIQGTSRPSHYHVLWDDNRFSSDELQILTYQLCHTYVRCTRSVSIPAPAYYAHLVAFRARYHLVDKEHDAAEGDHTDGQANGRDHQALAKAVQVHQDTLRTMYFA

Row | Binder | binding signal
77 | B1 | 116 fold enrichment over input
78 | B2 | 4.6 fold enrichment over input
79 | B3 | 1.79 fold enrichment over input
80 | B4 | 2.15 fold enrichment over input
81 | B5 | 0.86 fold enrichment over input
82 | B6 | 2.42 fold enrichment over input
83 | B7 | 0.299 fold enrichment over input
84 | B8 | 0.311 fold enrichment over input
85 | B9 | 91 fold enrichment over input
86 | B10 | 2.93 fold enrichment over input
87 | B11 | 2.74 fold enrichment over input
88 | B12 | 4.41 fold enrichment over input
89 | B13 | 0.936 fold enrichment over input
90 | B14 | 2.78 fold enrichment over input
91 | B16 | 91.6 fold enrichment over input
92 | B17 | 0.944 fold enrichment over input
93 | B18 | 1.96 fold enrichment over input
94 | B19 | 3.65 fold enrichment over input
